These results are taken from PubChem BioAssay.

This experiment concerns Inhibin beta A chain (activin A). Nature of the experiment: small molecules binding activin A – biochemical, small-molecule microarray, 635 nm fluorescence scan, primary screen (AID 1107).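 Also: mouse activin A protein probed at 4.33 µg/mL on printed slides; score merges bound-protein fluorescence near 667 nm with spot signal-to-noise.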 The conditions noted are these: INHBA, higher = more signal.
On to `COc1ccc([Si](C)(C)[C@@H]2[C@@H](CC(=O)N3CCC[C@H]3CO)O[C@]3(C(=O)N(C)c4c(Br)cc(C)cc43)[C@H]2C)cc1`, for which the composite z-score came to 0.809. The value for `CN(C)CCCCCCNC(=O)[C@H]1C[C@H]2C(=O)N[C@@H](CCCCN)C(=O)N2[C@H]1c1ccc(O)cc1` was 1.45; that for `COCC(=C=CC[C@H](O)c1ccc(OCCO)cc1)C[C@H](O)c1cc(Cl)cc(Cl)c1O` was 0.598; that for `COc1cc(C(O)C2C=CC3C(=O)N(c4ccccc4)C(=O)C3N2Nc2ccc(C#N)cc2)cc(OC)c1OC` (configuration not stated) was 0.0506.

Compound `N#Cc1ccc(NN2C(C(O)c3ccc([N+](=O)[O-])cc3)C=CC3C(=O)N(c4ccccc4)C(=O)C32)cc1` (configuration not stated) came in with a composite z-score of 0.787. Regarding `CC(=O)NCCCC[C@@H]1NC(=O)[C@@H]2C[C@H](C(=O)NCCCCCCNC(=O)CS)[C@H](c3ccc(O)cc3)N2C1=O`, the composite z-score was -0.989. `CCOC(=O)C[C@H]1[C@H](OC(=O)Cc2ccc3c(c2)OCO3)[C@@H](NC(=O)c2ccc(-c3ccccc3)cc2)c2cc(OCCCO)ccc2N1C(=O)c1ccccc1` had a composite z-score of 0.235. The compound `O=C1O[C@@H](c2ccccc2)[C@@H](c2ccccc2)N2[C@@H](c3ccccc3OCCO)[C@]3(C(=O)Nc4ccc(C#CC5(O)CCCCCC5)cc43)[C@@H](C(=O)Nc3nc4ccccc4s3)[C@H]12` showed a composite z-score of 0.251. The value for `Cc1ccccc1C(O)C1C=CC2C(=O)N(C)C(=O)C2N1N1CCCCC1` (configuration not stated) was 1.28; that for `COCCOC(=O)N1C(=O)[C@@]2(c3ccccc31)[C@H](C(=O)Nc1nc3ccccc3s1)[C@H]1C(=O)O[C@H](c3ccccc3)[C@H](c3ccccc3)N1[C@@H]2c1ccc(OCCO)cc1` was 0.464; that for `CC(C)C[C@@H]1NC(=O)[C@H]2C[C@@H](C(=O)NCCCCCNC(=O)CS)[C@@H](c3cccc(OCCO)c3)N2C1=O` was 1.25.

For `COc1ccc(C#Cc2ccc3c(c2)[C@]2(C(=O)N3)[C@H](c3ccc(O)cc3)N3[C@H](c4ccccc4)[C@H](c4ccccc4)OC(=O)[C@H]3[C@@H]2C(=O)NC[C@H](O)c2ccccc2)cc1`, the composite z-score came to 0.282. For the compound `O=C1OCC=C[C@H]2OC34C=CCN(c5ccc(Cl)cc5)C(=O)[C@H]3N(CCCCCCO)C(=O)[C@@H]4[C@@H]12` (some centres not stated), the composite z-score was -0.087.

Regarding `C=CCOC(=O)[C@H]1[C@@H]2C(=O)O[C@@H](c3ccccc3)[C@@H](c3ccccc3)N2[C@@H](c2ccc(OCCOC(=O)[C@@H]3C[C@@H]4C(=O)N5CCC[C@H]5C(=O)N4[C@@H]3c3ccc(O)cc3)cc2)[C@]12C(=O)Nc1ccccc12`, the composite z-score was -0.23. The result for `CCCC[C@H]1OB(O)C[C@H]2C1=C(C)C[C@H]1C(=O)N(Cc3ccccc3)C(=O)[C@H]12` reads 0.181; that for `CCCC[C@@H]1C[C@H]1[C@@H](NC(=O)c1ccc(-c2ccccc2)cc1)c1ccc(-c2ccccc2)cc1`, 1.35; that for `COCC(=C=CC[C@@H](O)c1ccc(CO)o1)CCO`, 0.839. The result for `Cc1ccc(S[C@]2(C(=O)NCc3ccccc3)CC(=O)N(Cc3ccccc3Cl)[C@@H]2c2ccc(CO)cc2I)cc1` reads 0.962; that for `CC=CC(O)C1C=CC2C(=O)N(c3ccccc3)C(=O)C2N1Nc1ccc(C(C)C)cc1` (configuration not stated), 0.841; that for `COCCOC(=O)N1C(=O)[C@@]2(c3ccccc31)[C@H](C(=O)NC[C@H](O)c1ccccc1)[C@H]1C(=O)O[C@H](c3ccccc3)[C@H](c3ccccc3)N1[C@@H]2c1ccc(OCCO)cc1`, 0.955. The value for `[N-]=[N+]=NCc1ccccc1C[C@@]1(C(=O)NCC(O)CO)N=C(c2ccc(OCCCO)cc2)O[C@@H]1c1ccccc1CN=[N+]=[N-]` (some centres not stated) was 0.688; that for `COc1ccc(C#Cc2ccc3c(c2)[C@]2(C(=O)N3)[C@H](C(=O)NC[C@H](O)c3ccccc3)[C@H]3C(=O)O[C@H](c4ccccc4)[C@H](c4ccccc4)N3[C@@H]2c2ccccc2OCCO)cc1` was -0.0953. `COC(=O)[C@@]1(Cc2ccccc2)[C@H]2c3cc(C(=O)N(C)C)n(Cc4cc(C)n(C)n4)c3C[C@H]2CN1C(=O)c1ccccc1`: the composite z-score came to 1.11. As to `C#CCN(C(/C=C/c1ccccc1)CO)C(C(=O)O)c1ccccc1` (configuration not stated), the composite z-score was -0.99. Regarding `COc1ccc([Si](C)(C)[C@@H]2[C@@H](CCn3cc([C@H](O)c4ccccc4)nn3)O[C@]3(C(=O)N(Cc4cccc(N5CCOC5=O)c4)c4ccccc43)[C@H]2C)cc1`, the composite z-score is -0.495.

`Cc1ccc(S[C@]2(C(=O)O)CC(=O)N(C3Cc4ccccc4C3)[C@@H]2c2ccc(CO)cc2I)cc1` yielded a composite z-score of 1.11. The result for `CCOC(=O)C[C@H]1[C@H](OC(=O)c2ccc(-c3ccccc3)cc2)[C@@H](NC(=O)Cc2ccc(OC)cc2)c2cc(OCCCO)ccc2N1C(=O)c1ccc2ccccc2n1` reads 0.827.
